# Laboratory results taken from PubChem BioAssay AID485314 (National Center for Advancing Translational Sciences (NCATS), 2010).
# Hit rate of the full screen: of about 340,000 compounds, about 4,500 (1.3%) were called active. Entries that show only a call come without a potency. Not shown: some 5% with an inconclusive outcome. The sample holds actives, similar compounds and a random draw of the others, so the mix is not that of the screen. Calls come from the whole dose curve; as a rule, active = well fitted inhibition curve with a large enough effect; inconclusive = small, poorly fitted or top-dose-only effect, or another doubt; inactive = no such curve, though single readings can be large or run the other way.
# Target: DNA polymerase beta (Homo sapiens) (UniProt P06746)
# Test: qHTS Assay for Inhibitors of DNA Polymerase Beta
# Conditions: Pol beta primer extension/strand displacement, fluorescence kinetic; series mostly up to 114 µM
# Method in brief: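 Homogeneous kinetic assay of primer extension and strand displacement by 10 nM Pol beta, preincubated 15 min at room temperature with compound before 50 nM substrate (final) was added. Read at 0 and 10 min; four-parameter Hill fit.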
# Potency is the fitted concentration of half-maximal effect.
row,SMILES,Potency
1,COC(=O)c1cnn(-c2ccc(C(=O)Nc3ccc(OC(F)(F)F)cc3)cc2)c1N,inactive
2,O=C(CC1N=C2c3ccccc3N=C(SCc3ccc(F)cc3)N2C1=O)NCc1cccs1 (stereo unspecified),inactive
3,O=C1c2ccccc2NC(c2ccc(-c3cccc(Cl)c3)o2)N1O (stereo unspecified),inactive
4,COc1ccc(-c2c3c(=O)n(C)c(=O)n(C)c3c3c(C)nc4ccccc4n23)cc1,inactive
5,O=C(Nc1cccc(Cl)c1)c1csnn1,inactive
6,O=C(CC(c1ccccc1)c1cc(Cl)ccc1O)NCCN1CCOCC1 (stereo unspecified),inactive
7,CN1C=CC=C/C1=C1\SC(=S)N(Cc2ccccc2)C1=O,inactive
8,Cc1cccc(C)c1Nc1nnc(SCC(=O)Nc2sccc2C#N)s1,inactive
9,CCCOc1cccc(C(=O)Nc2cccc(NC(=O)c3ccc(C(C)(C)C)cc3)c2)c1,inactive
10,COC(=O)CCCC1=CC2=CC(=O)C(C)(OC(=O)c3cccs3)C(=O)C2=CN1CC(C)C (stereo unspecified),inactive
11,CC(=O)Nc1cccc(NC(=O)CSc2nccn2Cc2ccc3c(c2)OCO3)c1,inactive
12,Cc1c(C(=O)N/N=C/c2ccccc2)[nH]c2c([N+](=O)[O-])cccc12,inactive
13,COc1ccc(NC(=O)CSc2nc(NS(=O)(=O)c3ccc(C)cc3)cc(=O)[nH]2)cc1,17.8 µM (active)
14,CCCCn1c(CNC(=O)C23CC4CC(CC(C4)C2)C3)nnc1SCC(=O)Nc1ccc(C)cc1,inactive
15,CC(C)c1ccc(OCC(=O)N(Cc2ccc(N(C)C)cc2)C2CCS(=O)(=O)C2)cc1 (stereo unspecified),inactive
16,COc1ccc(-c2cccc(NS(=O)(=O)c3cc(C)c(OC)c(C)c3C)c2)nn1,inactive
17,O=C(CCCN1C(=O)/C(=C/c2ccco2)SC1=S)Nc1ccccc1,12.6 µM (active)
18,Clc1cccc(-n2ncc3c(NCCc4ccccc4)ncnc32)c1,inactive
19,COCCN1C=C2C(=O)C(C)(OC(=O)C3CCCC3)C(=O)C=C2C=C1c1ccsc1 (stereo unspecified),inactive
20,Cc1cccc(C2=N/C(=C/c3cccs3)C(=O)O2)c1,inactive
21,CCC(=O)N1c2ccc(S(=O)(=O)NCc3ccco3)cc2CC1C (stereo unspecified),0.398 µM (active)

row,SMILES,Potency
1,COc1cccc(OCc2nnc3n2N=C(c2ccccc2)C(CC(=O)O)S3)c1 (stereo unspecified),inactive
2,CCOc1ccc(NC(=O)c2c(NC(=O)Cc3ccccc3)sc3c2CCCCC3)cc1,inactive
3,COc1ccc(C2Sc3ccccc3NC3=C2C(=O)c2ccccc23)c(OC)c1OC (stereo unspecified),inactive
4,O=C(Nc1nnc(Cc2ccc(Cl)cc2)s1)c1cccnc1,22.4 µM (active)
5,Clc1ccccc1CSc1nnc(-c2ccco2)c(-c2ccco2)n1,4.47 µM (active)
6,CCOC(=O)C1CCN(c2ncnc3c2c(-c2ccccc2)cn3-c2cccc(C)c2)CC1,inactive
7,COc1cc(C(=O)OC2CCOC2=O)c([N+](=O)[O-])cc1OC (stereo unspecified),inactive
8,CC(C)c1ccc2oc(-c3cc(NC(=O)c4cccs4)ccc3Cl)nc2c1,inactive
9,COc1ccccc1N1CCN(S(=O)(=O)CCNC(=O)COc2ccc(F)cc2)CC1,inactive
10,Cc1ccc(-c2nn(CCC(=O)Nc3ccc(OC(F)(F)F)cc3)c(=O)c3ccccc23)cc1,inactive
11,CCN(C(=O)CSc1nnc(C)n2c1cc1occc12)c1ccccc1,inactive
12,CN(Cc1ccccc1)S(=O)(=O)c1ccc(F)c(C(=O)Nc2cccc(Cl)c2Cl)c1,inactive
13,CCOC(=O)c1c(C)[nH]c(CCC(=O)Nc2ccc(OC)c(OC)c2)c1C,inactive
14,CCOC(=O)c1cc(-c2ccccc2)n(CCC(=O)Nc2ccccc2CC)c1C,inactive
15,COc1ccc(NC(=O)c2sc3nc[nH]c(=O)c3c2C)cc1,inactive
16,O=C(O)C(c1ccccc1)N1C(=O)/C(=C\c2ccc(-c3cccc(Cl)c3)o2)SC1=S (stereo unspecified),50.1 µM (active)
17,COc1ccc(C(=O)COC(=O)CCCC(=O)Nc2cc(C(F)(F)F)ccc2Cl)cc1,inactive
18,COc1ccc(C)cc1NC(=O)CNCc1cccs1,inactive
19,COc1cccc(CNS(=O)(=O)c2ccc3c(c2)CC(C)N3C(=O)C2CCC2)c1 (stereo unspecified),inactive
20,CC(/C=C/C1(O)C(C)CC(=O)CC1(C)C)OC1OC(CO)C(O)C(O)C1O (stereo unspecified),28.2 µM (active)
21,COc1cccc(Cn2c(SCc3ccc(C(=O)N4CCC(C)CC4)cc3)nc3ccncc32)c1,inactive

row,SMILES,Potency
1,COc1ccc(S(=O)(=O)NCC(c2ccc(N(C)C)cc2)N2CCCC2)cc1 (stereo unspecified),inactive
2,O=[N+]([O-])c1ccc(N2CCSCC2)cc1O,inactive
3,COc1ccc(N2CCN(S(=O)(=O)CCNC(=O)C(c3ccccc3)c3ccccc3)CC2)cc1,inactive
4,Cc1ccccc1CCNC(=O)C1CCN(c2nc3ccccc3nc2C(F)(F)F)CC1,inactive
5,CCc1nc2ccccc2n(CCOCCOCCn2c(=O)c(CC)nc3ccccc32)c1=O,35.5 µM (active)
6,COc1cccc(C(=O)Nc2ccc(-c3cc(C(F)(F)F)nn3-c3ccccc3)cc2)c1,inactive
7,COc1ccc(-n2nc(C(=O)NCCc3ccc(Cl)cc3)c3c4ccccc4n(C)c3c2=O)cc1Cl,inactive
8,Cc1ccc2nc(-c3ccc(O)cc3)c(Nc3ccc4c(c3)OCO4)n2c1,inactive
9,Cc1ccc(-c2nnc(Nc3cccc(Br)c3)c3ccccc23)cc1S(=O)(=O)NCC1CCCO1 (stereo unspecified),inactive
10,c1ccc(CSc2nnc(-c3ccco3)c(-c3ccco3)n2)cc1,7.94 µM (active)
11,Cc1ccc(O)c(/C=N/NC(=O)COc2ccc3c(C)cc(=O)oc3c2)c1,22.4 µM (active)
12,Cc1cc(=O)n2[nH]c(-c3sccc3-n3c(C)ccc3C)cc2n1,44.7 µM (active)
13,COc1ccccc1NC(=O)COC(=O)Cc1ccc(S(=O)(=O)N2CCCCC2)s1,inactive
14,CCc1nnc(NC(=O)Cc2cccs2)s1,inactive
15,C1=C(N2CCOCC2)/C(=C/c2nc3ccccc3[nH]2)CC1,20 µM (active)
16,COc1ccc(NC(=O)c2cnc(NS(=O)(=O)c3ccccc3)nc2)cc1,inactive
17,CN1C/C(=C/c2cccs2)C(=O)/C(=C\c2cccs2)C1,inactive
18,CCN1/C(=C/c2ccc3ccc(C)cc3[n+]2CC)Sc2ccccc21,31.6 µM (active)
19,CCOC(=O)c1ccc(NC(=O)Cc2cccs2)cc1,inactive
